Screening data: PubChem, National Center for Advancing Translational Sciences (NCATS)
Rows were chosen to be rich in hits. Some 19% of all compounds tested hit in one or more screens of this group.
Pf growth 48h – P. falciparum growth inhibition at 48 hours (one generation); P. falciparum luciferase growth in erythrocytes, 48 h; Potency, µM (doses to about 28.7 µM), actives largely listed as inhibitors; 310,000 compounds, 5.9% hits
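Luciferase-expressing P. falciparum in infected erythrocytes (2% hematocrit, 0.1% parasitemia final) in RPMI 1640/0.5% Albumax were exposed to compound for 48 hours at 37 C, 5% CO2; growth read as luminescence.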
CHX counter – counter-screen hit for Shiga toxin inhibitors, cycloheximide | cell reporter, cycloheximide protein synthesis inhibition counterscreen | max response, % | 300,000 compounds, 12% hits; in the data active means max response mostly above about 13%, no sharp cut-off; inactive means mostly below about 14%; further: read at 38.3 µM for the half of the compounds with a filed dose
Shiga toxin inh – inhibitors of Shiga toxin in Vero cells | Vero cells, Shiga toxin protein synthesis inhibition reporter | inhibition, % at 38.7 µM | 290,000 compounds, 9.2% hits; in the data active means inhibition mostly above about 28%, no sharp cut-off; inactive means mostly below about 43%
Marburg entry inh – Marburg virus entry inhibition | Marburg virus pseudotyped entry inhibition, cell reporter | 300,000 compounds, 1.8% hits | Potency, µM (top dose mostly 37.8 µM), most hits filed as inhibitors | AID 540276; calls by dose curve; tested in HEK293 cells
Pf growth 96h – P. falciparum growth inhibition at 96 hour, primary screen for plastid delayed-death inhibitors; P. falciparum luciferase reporter growth, 96 h; AID 504834; 320,000 compounds, 6.9% hits; Potency, µM (top dose mostly 28.7 µM), hits mostly inhibitors
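Cell-based qHTS: luciferase-tagged P. falciparum in erythrocytes (2% hematocrit, 0.05% parasitemia final) incubated with compounds for 96 hours, 37 C, 5% CO2; luciferase detection reagent then added and luminescence measured.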
LASV entry inh – inhibitors of Lassa virus binding or cell entry. Lassa virus pseudotype entry inhibition, cell reporter. Potency, µM (series often up to 37.9 µM), most hits filed as inhibitors. 300,000 compounds, 1.2% hits; calls by dose curve; tested in HEK293 cells; further: nearly all actives have a fitted effect of over 50% in size
Hits are given with their value; [ ] = another dose, or the depositor's remark. Unless noted, the call rests on the fitted dose curve; in most records, active means well fitted inhibition curve with a large enough effect; inconclusive means small, poorly fitted or top-dose-only effect, or another doubt; inactive means no such curve, though single readings can be large or run the other way.

For COc1ccc(CCNC(=O)c2cc(-c3cc(C)c(C)cc3O)n[nH]2)cc1OC the results were Pf growth 48h inconclusive, CHX counter inactive, Shiga toxin inh inactive, Marburg entry inh inconclusive, Pf growth 96h inactive and LASV entry inh inactive.
Screening CN(C(=O)CN1C(=O)c2ccc([N+](=O)[O-])cc2C1=O)C1CCCCC1 returned Marburg entry inh inactive and LASV entry inh inactive.
Cc1ccc2c(c1)c1ncnc(N3CCC4(CC3)OCCO4)c1n2C was read as Pf growth 48h inactive, CHX counter 33, Shiga toxin inh 64, Marburg entry inh inactive and Pf growth 96h inactive[5.75 µM].
For O=C(Nc1ccc(S(=O)(=O)N2CCOCC2)cc1)c1ccc2c(c1)OCO2 the results were Pf growth 48h inactive, CHX counter inactive, Shiga toxin inh inactive, Marburg entry inh inactive, Pf growth 96h inactive and LASV entry inh inactive.
Screening Cc1ccccc1-c1nnc(-c2cccc3ccccc23)o1 returned Marburg entry inh inactive and LASV entry inh inactive.
Clc1ccc(OCCn2cnc3ccccc32)c(Cl)c1 was read as Pf growth 48h inactive, CHX counter 40.8, Shiga toxin inh 64.2, Marburg entry inh inactive, Pf growth 96h inconclusive and LASV entry inh inactive.
Screening O=C(CCCc1cccs1)Nc1ccc2c(c1)OCO2 returned Pf growth 48h inactive, CHX counter 31, Shiga toxin inh 89 and Pf growth 96h inactive.
Screening COC(=O)CNC(=O)COC(=O)/C=C/c1cccs1 returned Pf growth 48h inactive, CHX counter inactive, Shiga toxin inh inactive, Marburg entry inh inactive, Pf growth 96h inactive and LASV entry inh inactive.
Screening COc1ccc(-c2csc(NC(=O)c3ccccc3S(C)(=O)=O)n2)cc1 returned Pf growth 48h inactive, CHX counter inactive, Shiga toxin inh inactive, Marburg entry inh inconclusive, Pf growth 96h inactive and LASV entry inh inconclusive.
`C(=N\N(Cc1ccccc1)c1ccccc1)/c1cccnc1` gave Pf growth 48h 13µM, CHX counter inactive, Shiga toxin inh inactive and Pf growth 96h inactive.
COc1ccc(N2CCN(C(=O)Nc3ccc(S(=O)(=O)N(C)C)cc3)CC2)cc1 was read as Pf growth 48h inconclusive, CHX counter inactive, Shiga toxin inh inactive, Marburg entry inh inactive, Pf growth 96h inactive and LASV entry inh inconclusive.
Cc1ccc(C(=O)c2oc3ccccc3c2NC(=O)c2cc(-c3cc(C)ccc3O)n[nH]2)cc1 was read as Pf growth 48h 0.33µM, CHX counter inactive, Shiga toxin inh inactive and Pf growth 96h 0.33µM.
Screening CC(C)NC(=S)N/N=C/C1=CCC2CC1C2(C)C (configuration not stated) returned Pf growth 48h 13µM, CHX counter inactive, Shiga toxin inh inactive, Marburg entry inh inconclusive, Pf growth 96h inconclusive and LASV entry inh inconclusive.
For Nc1c(Br)cc2oc(-c3ccccc3)nc2c1Br the results were Pf growth 48h inactive, CHX counter 18, Shiga toxin inh inactive, Marburg entry inh inactive, Pf growth 96h inactive and LASV entry inh inconclusive.
O=C(CSc1nc(NS(=O)(=O)c2ccccc2)cc(=O)[nH]1)Nc1ccccc1Cl was read as Pf growth 48h inactive, CHX counter inactive, Shiga toxin inh inactive, Marburg entry inh inactive and Pf growth 96h inconclusive.
For CCOc1cc(CNC2CCCC2)ccc1OCc1ccccc1Cl the results were Pf growth 48h inconclusive, CHX counter inactive, Shiga toxin inh inactive and Pf growth 96h inactive[5.75 µM].
For Cc1ccc(C(=O)Nc2ccccc2C(=O)N2CC3(C)CC2CC(C)(C)C3)cc1 (configuration not stated) the results were CHX counter inactive, Shiga toxin inh inactive, Marburg entry inh inconclusive, Pf growth 96h inconclusive and LASV entry inh inconclusive.
`Cc1ccc(-c2oc3ccccc3c(=O)c2O)cc1` gave Pf growth 48h 3.7µM, CHX counter 14.3, Shiga toxin inh inactive and Pf growth 96h inactive.
Screening C=CCNC(=O)c1ccc(S(=O)(=O)CC)c(Cl)c1Cl returned Pf growth 48h inactive, CHX counter inactive, Shiga toxin inh inactive, Marburg entry inh inactive, Pf growth 96h inactive[5.75 µM] and LASV entry inh inactive.
CC1=C(C)SC(=C(C#N)c2nnc(N3CCOCC3)n2-c2ccccc2)S1 was read as Pf growth 48h inconclusive, CHX counter inactive, Shiga toxin inh inactive, Marburg entry inh inactive, Pf growth 96h 9.3µM and LASV entry inh inactive.
`Nc1c(C(=O)NCc2ccccc2)nnn1Cc1ccccc1` gave CHX counter inactive, Shiga toxin inh inactive and Pf growth 96h inactive.
Screening O=[N+]([O-])c1ccc(/C=N/N=C/c2ccc([N+](=O)[O-])o2)o1 returned Pf growth 48h 4.1µM, CHX counter inactive, Shiga toxin inh inactive, Marburg entry inh inconclusive, Pf growth 96h inactive and LASV entry inh inconclusive.
For N#Cc1cc2c(nc1SCC1COc3ccccc3O1)CCC2 (configuration not stated) the results were Pf growth 48h inactive, CHX counter 35, Shiga toxin inh 58, Marburg entry inh inconclusive and LASV entry inh inactive.
`Cc1nc(Cl)c(Cl)n1CCOc1ccccc1` gave Pf growth 48h 8.3µM, CHX counter inactive, Shiga toxin inh inactive, Marburg entry inh inactive, Pf growth 96h inconclusive and LASV entry inh inactive.
`COc1ccccc1NC(=O)CSC1=NC(=O)C(NC(C)=O)C(=O)N1` (configuration not stated) gave Pf growth 48h inactive, CHX counter inactive, Shiga toxin inh inactive, Marburg entry inh inactive, Pf growth 96h 0.83µM and LASV entry inh inactive.
For CC(C)OC(=O)c1cc2c(ccn2C)n1CC(=O)N(Cc1ccccc1)c1ccc(F)cc1 the results were Pf growth 48h inconclusive, CHX counter inactive, Shiga toxin inh inactive, Marburg entry inh 5.2µM, Pf growth 96h inactive and LASV entry inh 5µM.
COc1cc(C2N=C(c3ccccc3)NO2)cc(Br)c1O (configuration not stated) was read as Pf growth 48h inactive, CHX counter 10.2, Shiga toxin inh inactive, Marburg entry inh inactive, Pf growth 96h inactive and LASV entry inh inconclusive.
Screening CCN(Cc1ccncc1)C(=O)c1cc(COc2ccc(OC)cc2Cl)on1 returned Pf growth 48h inactive, CHX counter 42, Shiga toxin inh 99, Marburg entry inh inactive, Pf growth 96h inconclusive and LASV entry inh inconclusive.
For CC(=O)OC1CCC2(C)C3=CCC4(C)C(C(C)=O)=CCC4C3CCC2C1 (configuration not stated) the results were Marburg entry inh inactive and LASV entry inh inactive.
`O=C(CS(=O)(=O)c1cn(CC(=O)N2CCOCC2)c2ccccc12)NCc1ccccc1` gave Marburg entry inh inconclusive and LASV entry inh inactive.
